From PubChem
Only some compounds are listed: those with a hit (about 1.5% of all), similar ones and a draw of the others.
PI5P4Ka inh: blocks human PI5P4K alpha kinase activity. 330,000 compounds, 1.2% hits. max response, %. PI5P4Kalpha enzyme, ADP-Glo luminescence, 60 min; active compounds read low. AID 652105. P48426; active = max response of -50% or lower; inconclusive = between -30% and -50%; inactive = -30% or higher; also: value at the top dose of about 77 µM
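qHTS, 1536-well: enzyme/substrate mix, compound by pin tool, 5 microM ATP final; RT 60 min; ADP-Glo reagents 1 (45 min) then 2 (30 min); luminescence.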
APE1 inh-1: blocks human APE1 abasic DNA cleavage; 350,000 compounds, 0.35% hits; Potency, µM (highest dose often 65.8 µM), without a hit: at the top dose activity change, negative = inhibition, hits mostly inhibitors; AID 2517; P27695; recombinant APE1, TAMRA/BHQ-2 abasic DNA cleavage fluorescence;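 also: potency is read from the fitted curve at half-maximal effect; plate controls were vehicle for no effect and reference inhibitor for full effect; nearly all actives have a fitted effect of over 55% in size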
Target sequence (P27695 whole entry, looked up): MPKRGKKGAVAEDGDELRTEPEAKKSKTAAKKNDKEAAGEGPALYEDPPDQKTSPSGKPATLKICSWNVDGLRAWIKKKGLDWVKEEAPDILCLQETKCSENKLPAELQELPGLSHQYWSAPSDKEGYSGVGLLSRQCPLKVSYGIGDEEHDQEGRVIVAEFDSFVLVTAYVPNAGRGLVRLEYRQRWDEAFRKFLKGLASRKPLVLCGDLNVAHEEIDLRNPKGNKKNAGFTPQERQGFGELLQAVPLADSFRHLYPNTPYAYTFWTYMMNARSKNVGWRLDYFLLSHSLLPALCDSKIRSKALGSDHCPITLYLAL
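Substrate: short duplex with […] THF abasic site, 5'-TAMRA and 3'-BHQ-2, 50 nM final. APE1 at 0.75 nM, preincubated 15 min RT with compound. Fluorescence increase from first to third read measured activity.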
KAT2A inh: inhibitors of human GCN5L2 histone acetyltransferase; GCN5L2 HAT assay, ThioGlo1 CoA-SH fluorescence; Q92830; Potency, µM (titrated, usually from 58.9 µM), inactives show at the highest dose activity change, negative = inhibition, most hits filed as inhibitors; 390,000 compounds, 0.21% hits; also: potency is read from the fitted curve at half-maximal effect
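Free CoA generated was detected with ThioGlo1 (50uM) fluorescence at Ex340nm/Em540nm, read immediately and after 20 min at room temperature. Enzyme, 20 nM in HEPES pH 7.5 buffer, saw compounds 15 min before adding 75uM H3(1-25) peptide and 70uM acetyl-CoA.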
RECQ1 inh: RECQ1 (human) helicase inhibition; 240,000 compounds, 0.54% hits; P46063; Potency, µM (top dose mostly 57.3 µM), for inactives: at the highest dose activity, negative = inhibition, hits mostly inhibitors; RECQ1 DNA unwinding, red fluorescence kinetic read; AID 2549;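 also: potency is read from the fitted curve at half-maximal effect; plate controls were vehicle for no effect and no enzyme for full effect; nearly all actives have a fitted effect of over 30% in size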
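50 nM RECQ1T1 preincubated 15 min with compound in Tris pH 8.0 buffer with MgCl2, DTT, Tween-20 and 2.5 ug/ml poly(dI-dC); started with 200 nM TAMRA/BHQ-2 forked duplex and 2 mM ATP. Unwinding read as fluorescence (525/598 nm), two reads 2 h apart.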
BLM helicase inh: Bloom syndrome helicase (human) inhibition. 350,000 compounds, 0.2% hits. recombinant BLM DNA unwinding, fluorescence dequenching. Potency, µM (highest dose often 56.1 µM), for the others: at the highest dose activity change, negative = inhibition, hits mostly inhibitors;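 also: potency is read from the fitted curve at half-maximal effect; plate controls were vehicle for no effect and no enzyme for full effect; nearly all actives have a fitted effect of over 35% in size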
FEN1 inhibitor: inhibitors of human flap endonuclease 1; P39748; 390,000 compounds, 0.35% hits; AID 588795; Recombinant FEN1 flap cleavage, fluorescence, 15 min; Potency, µM (series often up to 114 µM), inactives show at the top dose activity change, negative = inhibition, most hits filed as inhibitors; also: potency is read from the fitted curve at half-maximal effect; nearly all actives have a fitted effect of over 65% in size
Target sequence (P39748 whole entry, looked up): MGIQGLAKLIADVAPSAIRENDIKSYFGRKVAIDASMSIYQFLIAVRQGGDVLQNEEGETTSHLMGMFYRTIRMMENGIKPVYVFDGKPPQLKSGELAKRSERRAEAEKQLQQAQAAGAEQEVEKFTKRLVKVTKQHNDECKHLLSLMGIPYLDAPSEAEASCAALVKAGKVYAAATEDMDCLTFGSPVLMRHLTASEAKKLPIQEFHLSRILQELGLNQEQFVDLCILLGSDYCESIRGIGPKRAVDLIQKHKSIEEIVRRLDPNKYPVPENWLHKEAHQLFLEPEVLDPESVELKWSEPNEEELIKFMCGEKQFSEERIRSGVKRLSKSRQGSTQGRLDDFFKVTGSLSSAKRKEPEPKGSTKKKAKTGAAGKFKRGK
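Quantitative HTS format: each compound was titrated, incubated with 10 nM nuclease for 15 min at room temperature, then challenged with flap substrate at 50 nM final. Signal change over 15 min gave concentration–effect curves.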
APE1 dye cs: displaces fluorescent dye from DNA, flagging APE1 artifacts. 480 compounds, 7% hits. Potency, µM (highest dose often 28.5 µM), inactives show at the top dose activity change, negative = inhibition, most hits filed as inhibitors. AID 2564. DNA fluorescent dye displacement counterscreen, fluorescence. shares compounds with APE1 inh-1;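 also: loss of thiazole orange fluorescence as the dye is displaced from duplex DNA; potency is read from the fitted curve at half-maximal effect; 0% = ThO with dsDNA and no compound and -100% = ThO without dsDNA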
EndoIV counter: counter-screen for APE1 inhibitors: inhibitors of E. coli endonuclease IV; Potency, µM (top dose mostly 27.1 µM), for the others: at the top dose activity change, negative = inhibition, most hits filed as inhibitors; 560 compounds, 4% hits; shares compounds with APE1 inh-1; E. coli Endo IV, fluorogenic AP-site DNA cleavage;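 also: potency is read from the fitted curve at half-maximal effect; plate controls were uninhibited enzyme wells for no effect and no enzyme buffer wells for full effect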
APE1 inh-2: APE1 (human) endonuclease inhibition, confirmation; Potency, µM (titrated, usually from 57.1 µM), without a hit: at the highest dose activity change, negative = inhibition, actives largely listed as inhibitors; shares compounds with APE1 inh-1; 750 compounds, 44% hits; AID 2572; purified APE1, fluorogenic abasic-site DNA cleavage; also: potency is read from the fitted curve at half-maximal effect; nearly all actives have a fitted effect of over 30% in size
APE1 FP: displaces DNA from human APE1 in FP assay. shares compounds with APE1 inh-1. 480 compounds, 7% hits. AID 2573. APE1 binding to TAMRA-labelled double-stranded DNA, fluorescence polarization displacement. Potency, µM (series often up to 28.5 µM), for the others: at the top dose activity, negative = inhibition, hits mostly inhibitors; also: potency is read from the fitted curve at half-maximal effect
Active calls of the source: *; ! = a repeat was not active; [ ] = remark or other dose. Unless noted, calls follow the shape of the dose curve; as a rule, active = well fitted curve in the direction sought with a large enough effect; inconclusive = small, poorly fitted or top-dose-only effect, or another doubt; inactive = no such curve, though single readings can be large; an effect the other way counts as inactive or inconclusive. Unless noted, % is scaled to controls: 0 for no effect and ±100 for the full control effect.

O=S(=O)(O)CC(S)CS (stereo not drawn) was read as KAT2A inh -19% and BLM helicase inh -2%.
O=c1c2cc(N3CCOCC3)ccc2[nH]c(=S)n1Cc1ccc(Cl)cc1 was read as PI5P4Ka inh -1, APE1 inh-1 2%, KAT2A inh -20%, RECQ1 inh -4%, BLM helicase inh -9% and FEN1 inhibitor -5%.
`CCCCOc1ccc(CC(=O)NOC)cc1` gave FEN1 inhibitor -4%.
For O=C(C[n+]1ccccc1Br)c1ccc(O)c(O)c1 the results were FEN1 inhibitor 9%.
`O=C(c1ccco1)N1CCN(c2ncnc3c2[nH]c2ccccc23)CC1` gave APE1 inh-1 -6%, KAT2A inh -4%, RECQ1 inh inactive and BLM helicase inh -1%.
`O=C(/C=C/c1ccc(O)cc1)OC[C@H]1O[C@@H](Oc2c(-c3ccc(O)cc3)oc3cc(O)cc(O)c3c2=O)[C@H](O)[C@@H](O)[C@@H]1O` gave APE1 inh-1 -4%, KAT2A inh 0%, RECQ1 inh 10% and BLM helicase inh 3%.
For O=C(O)C1C2C=CC(C2)C1C(=O)NCc1cccs1 (stereo not drawn) the results were PI5P4Ka inh -2, APE1 inh-1 inconclusive, KAT2A inh 0%, RECQ1 inh inactive, BLM helicase inh -3%, FEN1 inhibitor -4% and APE1 inh-2 inconclusive.
O=C(/C=C/c1ccc(O)c(O)c1)O[C@H](Cc1ccc(O)c(O)c1)C(=O)O was read as APE1 inh-1 0.13µM*, KAT2A inh -16%, RECQ1 inh 3.5µM*, BLM helicase inh 22µM*, APE1 dye cs -5%, EndoIV counter 100%, APE1 inh-2 0.63µM* and APE1 FP -34%.
`CC1(C)Oc2cc(N)c([N+](=O)[O-])cc2O1` gave PI5P4Ka inh 2, APE1 inh-1 32µM*, KAT2A inh -7%, RECQ1 inh -5%, BLM helicase inh 3%, FEN1 inhibitor 0%, APE1 dye cs -8%, EndoIV counter 0%, APE1 inh-2 -8%[24.4 µM] and APE1 FP 2%.
COc1ccc(-c2csc(NC(=S)NC(=O)c3cccs3)n2)cc1Br was read as PI5P4Ka inh 0, APE1 inh-1 4%, KAT2A inh -4%, RECQ1 inh 1%, BLM helicase inh -11% and FEN1 inhibitor -6%.
Screening Cc1cccc(Nc2nnc(SCC(=O)c3c(N)n(C4CC4)c(=O)[nH]c3=O)s2)c1 returned PI5P4Ka inh -3, APE1 inh-1 -1%, KAT2A inh 0% and FEN1 inhibitor 21%.
For CCCCCCC/C=C\CCCCCCCCC(=O)O the results were APE1 inh-1 0%, KAT2A inh 8.9µM*, RECQ1 inh inconclusive, EndoIV counter -22%[57.1 µM] and APE1 inh-2 -67%.
C1=Cc2ccccc2/C1=C\c1ccc(/C=C2\C=Cc3ccccc32)cc1 was read as FEN1 inhibitor 14%.
`O=c1[nH]c(Nc2ccccc2)cc2cc(Br)ccc12` gave PI5P4Ka inh 0 and FEN1 inhibitor -15%.
Screening C/C=C/C=C/C=O returned APE1 inh-1 -2% and RECQ1 inh 4%.
For COc1ccc(C2CC(=O)c3c([nH]c(C(=O)OCc4ccccc4)c3C)C2)cc1 (stereo not drawn) the results were KAT2A inh 4%, BLM helicase inh -13% and FEN1 inhibitor 12%.
Screening Cn1c(=O)c(NCCc2ccccc2)c2c3c(cccc31)C(=O)c1ccccc1-2 returned PI5P4Ka inh 2, APE1 inh-1 32µM*, KAT2A inh -29%, RECQ1 inh 10µM*, BLM helicase inh inconclusive, FEN1 inhibitor 56µM*, APE1 dye cs inactive, EndoIV counter inconclusive, APE1 inh-2 inconclusive and APE1 FP 0.79µM*.
C[C@@H]1OC(OC2CC[C@@]3(C)C(CC[C@@]4(C)C3CC=C3C5CC(C)(C)CC[C@]5(C(=O)OC5OCC(O)[C@@H](O)[C@@H]5OC5O[C@@H](C)[C@H](O[C@H]6OC(CO)C(O)C(O)C6O)C(O)C5O)C(O)C[C@@]34C)C2(C)C)C(O)C(O)[C@H]1OC1OCC(O)C(O)[C@H]1O (stereo partly drawn) was read as APE1 inh-1 28µM*, KAT2A inh -5%, RECQ1 inh -17%, BLM helicase inh 0%, APE1 dye cs -1%[57.1 µM], EndoIV counter 0%[57.1 µM], APE1 inh-2 32µM* and APE1 FP 8%[57.1 µM].
N#C/C(=C/c1cccn1-c1cccc(C(=O)O)c1)c1ccc(F)cc1 was read as PI5P4Ka inh 1, APE1 inh-1 25µM*, KAT2A inh -22%, RECQ1 inh -1%, BLM helicase inh -14%, FEN1 inhibitor 15%, APE1 dye cs 7%, EndoIV counter 12%, APE1 inh-2 inconclusive and APE1 FP -23%.
